Assay outcomes (PubChem)
HT1080 IDH1KD tx: kills HT-1080 cells with IDH1 knockdown; 2% of 360,000 active; Potency, µM (top dose mostly 46.1 µM), for the others: at the top dose activity, negative = toxicity, actives largely listed as cytotoxic; HT-1080 IDH1 knockdown viability, ATP luminescence, 48 h;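 note: 0% = DMSO wells and -100% = cell-free medium wells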
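Cytotoxicity counter-line: IDH1KD HT-1080, 48 h, CellTiter-Glo. Curves classed by r2, magnitude and activity.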
HT1080NT lethal: kills 2HG-producing HT-1080-NT fibrosarcoma cells; HT-1080-NT fibrosarcoma viability, CellTiter-Glo ATP luminescence, 48 h; Potency, µM (top dose mostly 46.1 µM), for inactives: at the top dose activity, negative = less viability, hits mostly cytotoxic; 1.6% of 360,000 active; AID 686970;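 note: NT is the 2HG producing partner of a matched IDH1 knockdown line; 0% = DMSO-treated cells and -100% = media-only wells without cells; nearly all actives have a fitted effect of over 55% in size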
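Luminescent CellTiter-Glo readout after 48 hours of compound exposure at 37 degrees C defined viability of HT-1080-NT cells. Activity was normalized to DMSO wells and cell-free media wells; concentration-response curves were fitted and assigned curve classes.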
DT40 TDP1 no CPT: qHTS for Inhibitors of human tyrosyl-DNA phosphodiesterase 1 (TDP1): qHTS in cells in absence of CPT; 15% of 420,000 active; AID 686978, 2013; Potency, µM (doses to about 46.2 µM), inactives show top-dose activity change, negative = growth inhibition, hits mostly inhibitors; DT40 Tdp1-/- hTDP1 cells, no CPT, ATP luminescence, 48 h; note: % is set by controls: 0 for no effect and ±100 for the full control effect; nearly all actives have a fitted effect of over 55% in size
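Camptothecin absent (DMSO only). Human TDP1-complemented DT40 knockout cells, 400 cells/well, 37 °C for minimum 48 hr; ATP measured via CellTiter-Glo, 30 min dark incubation, luminescence.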
TDP1 cell CPT: growth inhibition of DT40 Tdp1-/-;hTDP1 cells with camptothecin (screen for TDP1 inhibitors) | chicken DT40 Tdp1-/-;hTDP1 cells + 20 nM CPT, ATP luminescence, 48 h | Potency, µM (highest dose often 46.2 µM), without a hit: top-dose activity change, negative = growth inhibition, usual class: inhibitors | 12% of 420,000 active | AID 686979; note: % is set by controls: 0 for no effect and ±100 for the full control effect; nearly all actives have a fitted effect of over 55% in size
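Chicken DT40 Tdp1-/- cells stably complemented with human TDP1 were seeded at 400 cells/well in medium containing 20 nM camptothecin, exposed to pin-transferred compounds, and grown at 37 °C for at least 48 hr. Viability was read as ATP luminescence.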
HepG2 viability: HepG2 cytotoxicity, counter-screen for TGF-b inhibitors; HepG2 CAGA-GFP viability, ATP luminescence, 18 h; Potency, µM (series often up to 46.1 µM), for the others: at the top dose activity change, negative = cytotoxicity, most hits filed as cytotoxic; AID 588856; 0.76% of 410,000 active
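CellTiter-Glo luminescence gave cytotoxicity after 18 hours at 37 degrees C. The cells were HepG2 CAGA-GFP in 1% FBS DMEM, stimulated with 500 pg/mL TGF-beta after compound addition. %Activity was normalised to no-cell wells (complete cell-killing) and DMSO (no toxicity), and curves were fitted and classified.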
TGFb SMAD3 inh: TGF-b pathway inhibition. HepG2 CAGA-GFP TGF-b/SMAD3 reporter, GFP fluorescence, 18 h; TGF-beta stimulated, 500 pg/mL final. 1.2% of 410,000 active. Potency, µM (doses to about 46.1 µM), for the others: top-dose activity, negative = inhibition, hits mostly inhibitors; note: % is set by controls: 0 for no effect and ±100 for the full control effect; nearly all actives have a fitted effect of over 65% in size
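Inhibition of TGF-beta-driven CAGA-GFP reporter expression in HEPG2 cells is measured by cellular GFP fluorescence after 18 h stimulation with 500 pg/mL recombinant TGF-beta in 1% FBS medium at 37 degrees C.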
Numbers without * were called inactive; [ ] = another dose, or the depositor's remark. The list is not random: actives were taken first. Their share in the collection is about 17%. Calls come from the whole dose curve; as a rule, active = well fitted curve in the direction sought with a large enough effect; inconclusive = small, poorly fitted or top-dose-only effect, or another doubt; inactive = no such curve, though single readings can be large; an effect the other way counts as inactive or inconclusive. Potency is the fitted concentration of half-maximal effect.

CCCC(C(=O)Nc1ccc2c(C)cc(=O)oc2c1)c1ccccc1 (stereo not drawn) was read as HT1080 IDH1KD tx 17%, HT1080NT lethal 28%, DT40 TDP1 no CPT inconclusive, TDP1 cell CPT 26µM*, HepG2 viability 14% and TGFb SMAD3 inh -1%.
Screening Cc1oc(C)c2c(=O)cc(-c3ccc4c(c3)OCO4)cc(OC(=O)c3ccccc3Br)c12 returned DT40 TDP1 no CPT inconclusive, TDP1 cell CPT 16µM*, HepG2 viability -14% and TGFb SMAD3 inh 71%.
Screening Cc1ccc(OCc2cc(=O)n3cc(C)sc3n2)c(C)c1 returned DT40 TDP1 no CPT 12%, TDP1 cell CPT -1%, HepG2 viability 0% and TGFb SMAD3 inh 24%.
For C=CCOC(=O)Nc1ccc(Cl)cc1NC(=O)OCC=C the results were HT1080 IDH1KD tx 5%, HT1080NT lethal 3%, DT40 TDP1 no CPT -18%, TDP1 cell CPT -19%, HepG2 viability -3% and TGFb SMAD3 inh 2%.
For CCOc1ccc(-c2nnc(SCC(=O)c3ccc(F)cc3)n2-c2ccccc2)cc1 the results were DT40 TDP1 no CPT inconclusive, TDP1 cell CPT 13µM*, HepG2 viability -33% and TGFb SMAD3 inh -6%.
For CCCCOc1ccc(S(=O)(=O)NC(=O)C2(C)CCN2C(=O)Cc2cccs2)cc1 (stereo not drawn) the results were HT1080 IDH1KD tx 0%, HT1080NT lethal 15%, DT40 TDP1 no CPT -6%, TDP1 cell CPT -13%, HepG2 viability 1% and TGFb SMAD3 inh 12%.
For CC1(c2ccc([N+](=O)[O-])cc2)NC(=O)N(CC(=O)Nc2ccc(N3CCCCC3)cc2)C1=O (stereo not drawn) the results were HT1080 IDH1KD tx -11%, HT1080NT lethal -15%, DT40 TDP1 no CPT 18µM*, TDP1 cell CPT inconclusive, HepG2 viability -11% and TGFb SMAD3 inh 0%.
Screening COc1cc(C)ccc1OCc1cc(C(=O)N2CCC(c3ccc(F)cc3)C2)no1 (stereo not drawn) returned HT1080 IDH1KD tx 0%, HT1080NT lethal 4%, DT40 TDP1 no CPT 2.3µM*, TDP1 cell CPT inconclusive, HepG2 viability -24% and TGFb SMAD3 inh -20%.
COc1ccc(CCNC(=O)c2cc(Nc3ccccc3)nc3ccccc23)cc1OC was read as DT40 TDP1 no CPT 8.2µM*, TDP1 cell CPT 9.2µM*, HepG2 viability -5% and TGFb SMAD3 inh 0%.
N=c1n(CC(=O)c2ccc(Br)cc2)c2ccccc2n1Cc1ccccc1 was read as HT1080 IDH1KD tx -7%, HT1080NT lethal -23%, DT40 TDP1 no CPT 6.5µM*, TDP1 cell CPT 5.2µM*, HepG2 viability -99% and TGFb SMAD3 inh 16µM*.
CCC(OC(=O)c1ccc(S(C)(=O)=O)c([N+](=O)[O-])c1)C(=O)NC1C2CC3CC(C2)CC1C3 (stereo not drawn) was read as HepG2 viability 5.6µM* and TGFb SMAD3 inh 4.5µM*.
Screening CC(C)=CCN1CCN(Cc2nc(-c3ccc(F)cc3)cs2)CC1CCO (stereo not drawn) returned HT1080 IDH1KD tx -20%, HT1080NT lethal 4%, DT40 TDP1 no CPT inconclusive, TDP1 cell CPT inconclusive, HepG2 viability -19% and TGFb SMAD3 inh -6%.
CCCC(=O)Nc1nnc(SCC(=O)Nc2ccc(OCC)cc2)s1 was read as HT1080 IDH1KD tx 0%, HT1080NT lethal -3%, DT40 TDP1 no CPT -12%, TDP1 cell CPT -7%, HepG2 viability 0% and TGFb SMAD3 inh 1%.
For CCN1CCN(C(=O)c2cc3c(s2)-c2c(C)cccc2OC3)CC1 the results were HT1080 IDH1KD tx -10%, HT1080NT lethal -1%, DT40 TDP1 no CPT inconclusive, TDP1 cell CPT inconclusive, HepG2 viability -29% and TGFb SMAD3 inh -3%.
CN(C(=O)COC(=O)/C=C/c1ccc(F)cc1)c1c(N)n(Cc2ccccc2)c(=O)[nH]c1=O was read as HT1080 IDH1KD tx -1%, HT1080NT lethal -7%, DT40 TDP1 no CPT inconclusive, TDP1 cell CPT inconclusive, HepG2 viability 5% and TGFb SMAD3 inh 12%.
`O=C(N[C@@H]1C/C=C\C[C@@H](CC(=O)N(CCO)Cc2ccccc2)C(=O)NC[C@H](c2ccccc2)OC1=O)OCC1c2ccccc2-c2ccccc21` gave HT1080 IDH1KD tx -21%, HT1080NT lethal inconclusive, DT40 TDP1 no CPT 7.3µM*, TDP1 cell CPT 2.6µM*, HepG2 viability -60% and TGFb SMAD3 inh inconclusive.
`CC1CCN(S(=O)(=O)c2ccc3c(ccn3CC(=O)NCc3ccccc3F)c2)CC1` gave DT40 TDP1 no CPT inconclusive, TDP1 cell CPT 21µM*, HepG2 viability -22% and TGFb SMAD3 inh inconclusive.
O=C(c1ccc2c(c1)CCN2S(=O)(=O)c1ccccc1)N1CCN(c2ccc(F)cc2)CC1 was read as HT1080 IDH1KD tx -14%, HT1080NT lethal -18%, DT40 TDP1 no CPT 15µM*, TDP1 cell CPT 23µM*, HepG2 viability -6% and TGFb SMAD3 inh inconclusive.
COc1ccccc1CCNC(=O)c1cnn2c(C(F)F)cc(C)nc12 was read as HT1080 IDH1KD tx 6%, HT1080NT lethal -1%, DT40 TDP1 no CPT 23µM*, TDP1 cell CPT 21µM*, HepG2 viability 2% and TGFb SMAD3 inh 0%.
CC(=O)Nc1ccc(Nc2c([N+](=O)[O-])c(=O)n(-c3ccccc3)c3ccccc23)cc1 was read as HT1080 IDH1KD tx 5%, HT1080NT lethal -24%, DT40 TDP1 no CPT 1%, TDP1 cell CPT 1%, HepG2 viability -7% and TGFb SMAD3 inh 4%.
Screening CCOC(=O)c1ccccc1NC(=O)Nc1cc2c(cc1N1CCCCC1)n(C)c(=O)n2C returned DT40 TDP1 no CPT 0%, TDP1 cell CPT 6%, HepG2 viability 7% and TGFb SMAD3 inh -1%.
For CCOc1ccccc1/C=N/Nc1ccccc1[N+](=O)[O-] the results were HT1080 IDH1KD tx -3%, HT1080NT lethal -3%, DT40 TDP1 no CPT -24%, TDP1 cell CPT 1%, HepG2 viability -8% and TGFb SMAD3 inh -23%.
`CCc1ccc([C@@H]2C[C@H]3[C@@H](CN2S(=O)(=O)c2ccc(C)cc2)C(=O)C[C@@H](c2ccccc2)N3S(=O)(=O)c2ccc(C)cc2)cc1` gave HT1080 IDH1KD tx -3%, HT1080NT lethal -2%, DT40 TDP1 no CPT inconclusive, TDP1 cell CPT -3%, HepG2 viability 3% and TGFb SMAD3 inh 8%.
`CCN(C(=O)COC(=O)C(C)(C)Oc1ccc(Cl)cc1)c1c(N)n(Cc2ccccc2)c(=O)[nH]c1=O` gave HT1080 IDH1KD tx -2%, HT1080NT lethal -8%, DT40 TDP1 no CPT inconclusive, TDP1 cell CPT -15%, HepG2 viability 1% and TGFb SMAD3 inh 6%.
COc1cccc(CNC(=O)C2CCCN(c3ncnc4onc(-c5ccc(F)cc5)c34)C2)c1 (stereo not drawn) was read as DT40 TDP1 no CPT inconclusive, TDP1 cell CPT inconclusive, HepG2 viability 1% and TGFb SMAD3 inh -28%.
